About 79,000 compounds went through this panel and 15% of them were active in at least one assay; those are over-represented in the sample as a whole. A number with no mark means an inactive call. Activity calls are given as the source filed them. Cut-off read from the data, not from the text of the source: active = growth inhibition above about 70%; inactive = the rest.
Assay: NCI Yeast Anticancer Drug Screen. Data for the mlh1 rad18 strain (AID 175)
Settings: S. cerevisiae mlh1 rad18 strain growth inhibition, stronger effect = higher value
Description: Growth inhibition of yeast strains with defined genetic alterations is measured as a screen for potential anti-cancer activity. Selected strains with alterations in DNA damage repair or cell cycle control were exposed to compounds and growth inhibition was measured relative to vehicle treated controls. The strain used in this assay is mlh1 rad18

[1] = at 5.0 µM (retest, dose inferred, filed as 0.5)
[2] = at 50.0 µM (retest, dose inferred, filed as 5.0)

| SMILES | growth inhibition [1] | growth inhibition [2] | growth inhibition (at 50.0 µM) |
| --- | --- | --- | --- |
| CC(C)(Br)C(=O)/C=C/c1ccc(Cl)c(Cl)c1 | 27% | 78% (active) | 82.8% (active) |
| NNC(=O)CCc1ccc2ccc3ccccc3c2c1 | -10% | 22% | 71.3% (active) |
| C(=C\c1ccccc1)/COc1ccccc1C(N1CCOCC1)n1nc2ccccc2n1 (configuration not stated) | 16% | 99% (active) | 99% (active) |
| CCc1ncnc2cc(OCC3CO3)c(OC)cc12 (configuration not stated) | 90% (active) | 95% (active) | 81.2% (active) |
| CN(C)CCOc1ccc2c(c1)C/C(=C/c1ncc([N+](=O)[O-])n1C)C2=O | 53% | 82% (active) | 89.3% (active) |
| C=CCC1=C(C)C(OC(=O)/C=C/c2ccccc2)CC1=O (configuration not stated) | 15% | 59% | 5.85% |
| CCCCCCCCCCCCCCCCCCNC | 41% | 94% (active) | 61.3% |
| CCCCN(CCCC)CCSc1ccc(Cl)cc1 | 3% | 80% (active) | 88.2% (active) |
| CC(C)=CC(=O)O[C@@H]1CC(C)(C)CC2C3=CCC4[C@]56CC[C@](O)(OC5)C(C)(C)C6CC[C@@]4(C)C3(C)CC[C@]21C(=O)O (some centres not stated) | -11% | 90% (active) | 78% (active) |
| c1ccc2c(c1)sc1cc3ccncc3cc12 | 8% | 94% (active) | 97.4% (active) |
| COc1ccc2c(c1)C(=O)c1ccccc1C2 | 2% | 31% | 15.6% |
| c1ccc2c(c1)C(=NCCCN1CCCCCC1)c1cccn1-2 | -2% | -2% | 89.8% (active) |
| Clc1ccccc1C1OC1c1ccccc1Cl (configuration not stated) | 57% | 100% (active) | 5% |
| CCCCCCCCCCCCCC[N+](C)(CC(=O)[O-])Cc1ccccc1 (configuration not stated) | 1% | 99% (active) | 99.1% (active) |
